Out of some 300,000 compounds screened, about 37,000 (12%) were called active. Rule as the data show it: active = max response mostly above about 13% (no sharp cut-off); inactive = mostly below about 14%. For the sample, actives were picked, then their nearest neighbours and some compounds at random.
experiment: Cycloheximide Counterscreen for Small Molecule Inhibitors of Shiga Toxin; details: cell reporter, cycloheximide protein synthesis inhibition counterscreen; hits give high values; also: read at 38.3 µM for the half of the compounds with a filed dose; 0% is about no effect

| SMILES | max response |
| --- | --- |
| Cc1cc(/C=C2/SC(=O)N(CC(=O)OC(C)C)C2=O)c(C)n1C | 44% (active) |
| CN(c1ccccc1)S(=O)(=O)c1ccc(Cl)c(C(=O)NCCc2c[nH]c3ccccc23)c1 | -2.81% (inactive) |
| CN(c1cccc(NC(=O)c2ccc(CN3CCc4ccccc4C3)cc2)c1)S(C)(=O)=O | -1.55% (inactive) |
| CNC(=S)N1N=C(c2ccccc2)CC1c1ccc(Br)cc1 (stereo unspecified) | 12.1% (inactive) |
| O=c1[nH]c(N2CCOCC2)nc2ccccc12 | -4.42% (inactive) |
| CCN(CC)S(=O)(=O)c1ccc(Cl)c(C(=O)NCCN2CCOCC2)c1 | -7.58% (inactive) |
| O=C(CSc1nc2ccccc2s1)Nc1ccc(C(=O)O)cc1 | -4.27% (inactive) |
| O=C(N/N=C/c1cccc(Br)c1)c1ccc(N2CCCC2=O)cc1 | -5.81% (inactive) |
| CCOC(=O)CNC(=O)CSc1ncccc1-c1nc2ccccc2[nH]1 | 6.47% (inactive) |
| Cn1c(=O)[nH]c(=O)c2c1nc(N1CCN(C(c3ccccc3)c3ccccc3)CC1)n2CCO | -4.67% (inactive) |
| COc1ccc(C2CC(c3cccs3)=NN2C(=O)CCC(=O)O)cc1OC (stereo unspecified) | -0.943% (inactive) |
| CCOc1cc(NC(=S)NCCCOC)c(OCC)cc1NC(=O)c1ccco1 | 2.79% (inactive) |
| C/C(=N\Nc1nc2ccccc2[nH]1)c1cccs1 | 36.7% (active) |
| CC(C)(C)NCCCOc1ccc(Cl)cc1C(C)(C)C | -3.93% (inactive) |
| O=C1N/C(=C/c2cccs2)C(=O)N1Cc1ccc(F)cc1 | -5.73% (inactive) |
| COCCCNC(=O)CN1C(=O)CSc2ccc(S(=O)(=O)N3CCOCC3)cc21 | -0.345% (inactive) |
| CCN(CC)CCCN=C(N)N | -0.653% (inactive) |
| Cc1noc(C)c1/C=N/Nc1ccc2ccccc2n1 | 39.1% (active) |
| CCCCN(CC)C(=O)C1CCCN(S(=O)(=O)c2cccc3nsnc23)C1 (stereo unspecified) | -3.7% (inactive) |
| Cc1ccc(CNC(=O)Cn2cnc(S(=O)(=O)N3CCCCC3)c2)o1 | 6.21% (inactive) |
| Cc1ccnc(NC(=O)CCC(=O)N(CC(=O)NCc2ccccc2)Cc2ccco2)c1 | -2.62% (inactive) |
| N#Cc1c(NC(=O)CCCl)sc2c1CCCCC2 | 21.9% (active) |
| COc1ccc(C(=O)Nc2ccccc2C(=O)NCc2ccco2)cc1 | -2.2% (inactive) |
| COc1ccc(OCC(=O)Nc2ccc(NC(=O)c3ccco3)c(C)c2)cc1 | 6.17% (inactive) |

| SMILES | max response |
| --- | --- |
| O=[N+]([O-])c1cc(S(=O)(=O)Nc2cccc(Cl)c2)ccc1N=Nc1c(O)[nH]c2ccccc12 | -1.65% (inactive) |
| O=C(Cn1ncc2c3ccccc3n(Cc3ccccc3)c2c1=O)NCc1ccccn1 | -1.24% (inactive) |
| O=C(NC1CC1)C1=C[C@H](c2c[nH]c3ccccc23)C[C@H](OCc2ccc(CO)cc2)O1 | 16.2% (active) |
| CC(=O)CC(c1ccccc1)C1C(=O)Oc2ccccc2C1=O (stereo unspecified) | -3.15% (inactive) |
| Cc1ccc(SCCSc2ncccn2)cc1 | 44.5% (active) |
| COc1ccc(S(=O)(=O)N2CCOCC2)cc1C(=O)NC1CCCCC1 | -2.56% (inactive) |
| O=C(Nc1ccc(Cl)cc1)c1cccc(OC(=S)N2CCOCC2)c1 | 21.3% (inactive) |
| COc1ccc(CC(=O)NCc2nnc(SCC(=O)Nc3ncc(C)s3)n2C)cc1 | 3.99% (inactive) |
| COC(=O)c1nc(NC(=O)c2ccccc2)n[nH]1 | -3.23% (inactive) |
| O=C(COc1ccc(S(=O)(=O)Nc2cccc(C(F)(F)F)c2)cc1)N1CCOCC1 | -0.756% (inactive) |
| c1ccc(-c2noc(-c3cccs3)n2)nc1 | 17.4% (active) |
| CCCc1nnc(NC(=O)CCC(=O)N2CCN(S(=O)(=O)c3ccc(OC)cc3)CC2)s1 | -3.02% (inactive) |
| CC(C)N(C(=O)CSc1nc(COc2ccccc2)nc2ccccc12)C(C)C | 9.79% (inactive) |
| CCOc1ccccc1NC(=O)CCc1nnc2ccc(NCc3ccco3)nn12 | 2.03% (inactive) |
| Cc1cccc(OCCC(=O)Nc2ccccc2C(N)=O)c1 | 12.6% (inactive) |
| Cc1ccc(C)c(NC(=O)NNC(=O)c2ccc3ccccc3c2O)c1 | 3.4% (inactive) |
| O=C(NCCCn1ccnc1)c1cc2c(s1)CCCC2 | -2.62% (inactive) |
| O=C(C[n+]1cc(-c2ccc(Cl)c(Cl)c2)n2c1CCC2)c1cccs1 | -1.98% (inactive) |
| Cc1ccc2cc(/C=N/NC(=O)[C@@H]3CCCN3)c(Cl)nc2c1 | 12.2% (inactive) |
| O=C(COc1ccccc1Cl)N1CCCCCCC1 | 4.62% (inactive) |
| COc1cc(CN2CCN(Cc3ccc(C)cc3)CC2)c([N+](=O)[O-])cc1OC | -2.69% (inactive) |
| COCCNc1nc(N)c([N+](=O)[O-])c(N2CCCCCC2)n1 | 3.03% (inactive) |
| COC(=O)c1cc(NC(=O)c2cc(C(C)(C)C)nn2Cc2cccc(C)c2)ccc1N1CCOCC1 | -3.1% (inactive) |
| COc1ccc([N+](=O)[O-])cc1NC(=O)CCc1ccccc1 | -3.85% (inactive) |

| SMILES | max response |
| --- | --- |
| O=C(/C=C\c1ccc2c(c1)OCO2)NC1(C(=O)Nc2ccc3c(c2)OCCO3)CCCCC1 | -4.38% (inactive) |
| COc1ccc(CCN2C(=O)N(c3ccc(OC)cc3)C(=O)C2CC(=O)Nc2ccc(OC)cc2)cc1 (stereo unspecified) | 1.2% (inactive) |
| COC(C(=O)Nc1ccc(C(C)=O)cc1)c1ccccc1 (stereo unspecified) | -2.94% (inactive) |
| Cc1cccn2c(=O)c(C=O)c(Nc3ccc(S(N)(=O)=O)cc3)nc12 | -2.14% (inactive) |
| Cc1ccc2[nH]c(=O)c(CN(CC3COCCO3)C(=O)Nc3ccccc3C)cc2c1 (stereo unspecified) | -2.55% (inactive) |
| CS(=O)(=O)c1sc2nc(-c3ccccc3)cc(-c3ccccc3)c2c1N | -3.03% (inactive) |
| S=c1[nH]c2ccccc2c2ccccc12 | 1.83% (inactive) |
| Cc1cc(C)cc(NS(=O)(=O)c2ccc(F)cc2)c1 | -2.02% (inactive) |
| CCCN1Cc2cccc(C(=O)Nc3ccc(S(=O)(=O)N4CCCCCC4)cc3)c2C1=O | -1.84% (inactive) |
| CC(C)n1c(=O)c(C=Nc2ccc(Br)cc2)c(O)n(Cc2ccco2)c1=O | -2.65% (inactive) |
| CC(=O)c1cccc(NC(=O)C2COc3ccccc3O2)c1 (stereo unspecified) | 23.2% (active) |
| O=C(O)CC/C(=N\NC(=O)c1ccc(F)cc1)c1ccc(Br)cc1 | 35% (active) |
| Cc1nc([N+](=O)[O-])nn1C12CC3CC(CC(Br)(C3)C1)C2 | 15.4% (inactive) |
| COc1ccc(CNS(=O)(=O)c2ccc(-c3cnc(C4CC4)o3)cc2)cc1 | -0.963% (inactive) |
| COc1ccc(N(CC(=O)Nc2cc(OC)ccc2OC)S(=O)(=O)c2c(C)noc2C)cc1 | -6.58% (inactive) |
| O=C(Nc1ccccc1)OCc1cn(-c2ccc(Cl)cc2)nn1 | -3.74% (inactive) |
| C/C(=C\C(=O)c1ccccc1)Nc1cccc(O)c1 | 29.3% (active) |
| O=C(NC(=S)Nc1ccccc1N1CCCCC1)c1ccc(F)cc1 | 4.5% (inactive) |
| COc1cc(C(=O)N2CCOCC2)cc(OC)c1OC | -5.91% (inactive) |
| COc1ccc(CN2CN(C3CCCC3)CSC2=S)cc1 | 3.32% (inactive) |
| COC1=C(N2CCOCC2)C(=O)c2ccccc2C1=O | 0.793% (inactive) |
| COCCN1CCn2c(nc3cc(NS(C)(=O)=O)ccc32)C1 | -4.53% (inactive) |
| CCN1C(=S)N[C@@H](c2cccc(C(F)(F)F)c2)C(C(=O)OC)=C1C | -8.93% (inactive) |
| COc1ccc2c(Cl)c(C(=O)NCc3ccco3)sc2c1 | 76.1% (active) |

| SMILES | max response |
| --- | --- |
| CN(C)c1ccc(/C=N/NC(=O)c2ccc(Cn3cc(Br)cn3)o2)cc1 | 56.4% (active) |
| CCCCOC(=O)Nc1nnc(CC(=O)NCc2ccccc2)s1 | -2.89% (inactive) |
| O=C(O)c1ccc(S(=O)(=O)N2CCOCC2)o1 | -6.82% (inactive) |
| CC(=O)Oc1ccc(-c2cccc(C(=O)N3CCCCC3)c2)cc1 | 12.6% (active) |
| CCOC(=O)c1nc(-c2ccc3c(c2)OCO3)[nH]c1C | 29% (active) |
| CC(/C=N/NC(=O)c1cc(-c2ccc3ccccc3c2)n[nH]1)=C\c1ccco1 | 22.2% (active) |
| O=C(Nc1cccc(S(=O)(=O)N2CCCCC2)c1)c1ccc2c(c1)OCO2 | -2.46% (inactive) |
| Cc1ccc(CNC(=O)CCS(=O)(=O)c2ccc3c(c2)CC(C)N3C(=O)C2CC2)o1 (stereo unspecified) | 22.1% (active) |
| Cc1ccc(C2=C/C(=C\c3cccnc3)C(=O)O2)cc1 | -1.01% (inactive) |
| CCOC(=O)C(C)Oc1cccc2c(=O)n(CC(=O)NCCc3ccc(OC)c(OC)c3)ccc12 (stereo unspecified) | -2.75% (inactive) |
| Cc1ccc(S(=O)(=O)NCc2ccc(C(=O)NC3CCC(C)CC3)cc2)cc1 (stereo unspecified) | -10.9% (inactive) |
| COc1ccc2c3c(c(=O)oc2c1OCC(=O)C(C)(C)C)CCCC3 | 35% (active) |
| CC(C)[C@@H](NC(=O)OC(C)(C)C)C(=O)NCC1CCC(C(=O)N[C@@H](Cc2ccccc2)C(=O)O)CC1 (stereo partly specified) | -1.77% (inactive) |
| COC(=O)C1CCN(CC(N)=O)CC1 | -5.67% (inactive) |
| COc1ccc(Cn2c(=S)[nH]c3cc(C(=O)N4CCCCC4)ccc3c2=O)cc1 | -3.34% (inactive) |
| N/C(=N\OC(=O)Nc1ccc(Cl)c(Cl)c1)c1ncc(C(F)(F)F)cc1Cl | -4.62% (inactive) |
| Cc1nn(-c2ccccc2)c(C)c1/C=N/NC(=O)CSc1nc2ccccc2c(=O)n1-c1ccccc1 | -2.06% (inactive) |
| COc1ccc(OC)c(S(=O)(=O)N(C)CC(=O)N2CCN(c3ccccc3)CC2)c1 | 6.23% (inactive) |
| COc1cc(S(=O)(=O)N2CCOCC2)ccc1NC(=O)COc1ccc(N(C)S(=O)(=O)c2ccc(C)cc2)cc1 | -7.22% (inactive) |
| NC(=O)c1c(Nc2nc3c(F)cccc3s2)sc2c1CCCC2 | 17.8% (active) |
| COc1cccc(C2c3[nH]c4ccccc4c3CCN2Cc2cccc(C)n2)c1 (stereo unspecified) | -0.212% (inactive) |
| Cc1c(-c2nn(C)c(=O)c3ccccc23)oc2ccc(F)cc2c1=O | -8.42% (inactive) |
| O=C(NCc1cccs1)c1ccc(Br)o1 | 6.23% (inactive) |
| Cc1ccc(NS(=O)(=O)c2cn(C)c(=O)n(C)c2=O)c(C)c1 | -0.304% (inactive) |
